Screens: PubChem, National Center for Advancing Translational Sciences (NCATS)
A selection: hits, their analogues and other compounds. The true share with any hit is near 3.1%.
EPAC1 ag val: validation of human EPAC1 agonists; O95398; EPAC1 Rap1b BODIPY-GDP exchange, fluorescence; Potency, µM, actives largely listed as activators; actives 1% (n = 16,000); AID 1645883; further: nearly all actives have a fitted effect of over 70% in size
EPAC2 antag: validation of human EPAC2 antagonists; actives 1.7% (n = 16,000); Potency, µM (titrated, usually from 112 µM), most hits filed as inhibitors; EPAC2 Rap1B BODIPY-GDP exchange, fluorescence; further: nearly all actives have a fitted effect of over 40% in size
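Normalized against a 6.5 mM cAMP agonist control, compounds were tested on 100 nM EPAC2 exchanging Rap1B-bound BODIPY-GDP (250 nM) for 50 uM GDP. Fluorescence drop (ex 480, em 540 nm) was tracked at room temperature over 30 min at 5-min intervals.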
A number is an active result; . = inactive; ? = inconclusive; ! = not confirmed by another sample. The call rests on the fitted dose curve; in most records, active means well fitted curve in the direction sought with a large enough effect; inconclusive means small, poorly fitted or top-dose-only effect, or another doubt; inactive means no such curve, though single readings can be large; an effect the other way counts as inactive or inconclusive.

SMILES	EPAC1 ag val	EPAC2 antag
c1ccc(-c2onc(-c3ccco3)c2-c2ccc3c(c2)OCO3)cc1	112µM	.
NC1=NC2C(N=C(Br)N2[C@@H]2O[C@H]3COP(=O)(O)O[C@@H]3[C@@H]2O)C(=O)N1 (stereo not given in full)	.	?
Cc1ccc(SC[C@H](Cc2ccccc2)N2CC[C@@H](C)CCC2=O)cc1	.	?
CO[C@H]1C[C@H](O[C@H]2[C@H](C)O[C@@H](O[C@@H]3/C(C)=C/C[C@@H]4C[C@@H](C[C@]5(C=C[C@H](C)[C@@H](C6CCCCC6)O5)O4)OC(=O)[C@@H]4C=C(C)[C@@H](O)[C@H]5OC/C(=C\C=C\[C@@H]3C)[C@]54O)C[C@@H]2OC)O[C@@H](C)[C@@H]1O	.	.
CCCCCCCCCCCCCCCC(=O)O[C@@H]1CC(C)=C(/C=C/C(C)=C/C=C/C(C)=C/C=C/C=C(C)/C=C/C=C(C)/C=C/C2=C(C)C[C@@H](OC(=O)CCCCCCCCCCCCCCC)CC2(C)C)C(C)(C)C1	.	.
Cc1cnc(SCc2ccccn2)nc1C1CCCN(C(=O)c2ccc3c(c2)OCO3)C1 (stereo not given)	.	.
NC(=O)[C@@H]1C[C@]2(NC(=O)NC2=O)c2cc(F)ccc2O1	.	.
CC1CS(=O)(=O)CCN1/N=C/c1ccc([N+](=O)[O-])o1 (stereo not given)	.	.
Cc1nc2sccn2c(=O)c1CCN1CCC(=C(c2ccc(F)cc2)c2ccc(F)cc2)CC1	?	50µM!
CCCC(=O)NCCc1c2n(c3ccc(OC)cc13)CCCc1ccccc1-2	.	14.1µM
CC[C@@]1(O)C(=O)OCc2c1cc1n(c2=O)Cc2cc3c([N+](=O)[O-])cccc3nc2-1	.	.
Cc1ccnn1CC(=O)N1CCOc2c(cc(-c3csc4ccccc34)cc2OC2CCOC2)C1 (stereo not given)	.	?
CC(=O)Oc1ccc2c(c1)CC[C@@H]1[C@@H]2CC[C@]2(C)[C@@H](O)CC[C@@H]12	28.2µM	.
COc1cc(=O)n2c(c1C(=O)N(C)Cc1nccs1)CCN(Cc1cc(C)cc(C)c1)CC2	.	.
